The text below walks through data of ChEMBL document CHEMBL1857833, “Screening and optimization of specific chemical series against human African Trypanosomiasis (HAT)”.

Where “and” joins values, the source holds several entries; their conditions need not be identical. Equal entries are not always repeated. Among all 4,400 compounds or so, about 390 (8.9%) showed an effect of 50% or more. This is one part of a sample in which strong results are shown more often than they occur.

For this assay, the system named is Trypanosoma brucei. Put plainly: DNDI: Inhibition of Human African Trypanosomiasis, SBRI 427, in vitro at 2 ug.mL-1. In kind it is functional.
In the case of `CCOC(=O)C1CCCN(Cc2coc(-c3ccccc3Cl)n2)C1` (stereo unspecified), the “% inhibition” value is 4%. On to `COc1ccc(Oc2nc(C)ccc2/C(=N/O)N2CCC=N2)cc1`, for which the “% inhibition” value worked out at 8%. Next, `Cc1ccc(/C(=N/O)NC2CCC2)c(Oc2ccc(Cl)cc2)n1`: -9%; `CCOc1ccccc1CN/C(=N\O)c1cccnc1Oc1ccc(OC)cc1`: 98%; `Cc1ccc(/C(=N/O)NCc2ccccn2)c(Oc2cc(Cl)ccc2Cl)n1`: 30%. For `CC(C)c1ccc(N/C(=N\O)c2cccnc2Oc2ccc(Cl)cc2)cc1` the value was 11%.

On to `O/N=C(/c1ccc(Oc2cc(Cl)ccc2Cl)nc1)N1CCC2CCCCC2C1` (stereo unspecified), for which the “% inhibition” value is given as -2%.

With `CC(C)c1cccc(Oc2cc(/C(=N/O)N3CCC4CCCCC4C3)ccn2)c1` (stereo unspecified), the “% inhibition” value came to 9%. For `CC(C)c1cccc(Oc2ccc(/C(=N/O)N(C)Cc3cccnc3)cn2)c1` the value was 99%; for `COc1ccc(Oc2nc(C)ccc2/C(=N/O)N2CCCCC2)cc1`, 28%; for `COc1ccc(-c2nc(CNC3CCCC(C)C3C)co2)cc1` (stereo unspecified), 2%. For `Cc1cc(C)cc(CN/C(=N\O)c2ccc(C)nc2Oc2ccc(C)cc2C)c1` the value was 18%. For `COc1ccc(CNCc2coc(-c3ccc(F)cc3)n2)cc1`, the “% inhibition” value is -33%. Next, `Cc1ccc(Oc2ncccc2/C(=N/O)N2CC(C)CC(C)C2)c2c1CCC2` (stereo unspecified): 6%. Turning to `CC1CCc2ccccc2N1/C(=N\O)c1ccc(Oc2cccc3c2OC(C)(C)C3)nc1` (stereo unspecified), the “% inhibition” value stood at 10%. For `CCC(C)(C)N/C(=N\O)c1ccc(C)nc1Oc1ccc(F)c(Cl)c1` the value was -27%; for `CN(CCC#N)Cc1coc(-c2cccc3ccccc23)n1`, 7%.

Regarding `Cc1ccc(/C(=N/O)NCC(C)(C)C)c(Oc2ccc3ccccc3c2)n1`, the “% inhibition” value stood at 96%. On to `C=CCc1ccc(Oc2cc(/C(=N/O)NCc3cccnc3)ccn2)c(OC)c1`, for which the “% inhibition” value is on record as 3%. Next, `COCC(C)N/C(=N\O)c1ccc(Oc2ccc3ccccc3c2)nc1` (stereo unspecified): 76%; `CN1CCCC1CCNCc1coc(-c2ccccc2Br)n1` (stereo unspecified): 57%.

Take `CCOc1ccccc1-c1nc(CNC(C)c2cccc3ccccc23)co1` (stereo unspecified): the “% inhibition” value is 5% and 9%.

For `Cc1cc(Oc2nc(C)ccc2/C(=N/O)N2CCN(c3ccccc3)CC2)cc(C(C)C)c1`, the “% inhibition” value is listed as 5%. For `CC1CCCN1Cc1coc(-c2cccc3ccccc23)n1` (stereo unspecified) the value was 39%. As for `Cc1ccc(/C(=N/O)NCCN2CCOCC2)c(OCc2ccccn2)n1`, the “% inhibition” value came out at 4%.

Regarding `O/N=C(\NCc1ccccc1)c1ccnc(Oc2ccc(F)c(Cl)c2)c1`, the “% inhibition” value was 24%. For `Brc1ccccc1-c1nc(CNC[C@@H]2CCCO2)co1` the value was -9%; for `COc1ccc(-c2nc(CN3CCN(c4ccccc4OC)CC3)co2)cc1`, 13%. For `Oc1ccc(-c2nc(CNC34C[C@H]5C[C@@H](C3)C[C@@H](C4)C5)co2)cc1` the value was 23%. Next, `COc1ccc(CNCc2coc(-c3ccccc3Br)n2)c(OC)c1`: -13%; `CC1CCc2ccccc2N1/C(=N\O)c1cccnc1Oc1ccc(-n2cncn2)cc1` (stereo unspecified): 81%; `CC(C)c1ccc(Oc2ncccc2/C(=N/O)NCc2cccs2)cc1`: 100%. Consider `Cc1ccccc1NCc1coc(-c2ccccc2F)n1`, for which the “% inhibition” value was determined as -5%.

As for `CN(Cc1coc(-c2ccccc2Cl)n1)C1CCN(Cc2ccccc2)C1` (stereo unspecified), the “% inhibition” value was -15%. In the case of `c1ccc2c(-c3nc(CNCCCN4CCOCC4)co3)cccc2c1`, the “% inhibition” value worked out at 30%. Turning to `CN(Cc1ccco1)/C(=N\O)c1ccc(Oc2cc(Cl)ccc2Cl)nc1`, the “% inhibition” value turned out to be -12%. In the case of `Cc1ccc(Oc2nc(C)ccc2/C(N)=N/O)c(C)c1`, the “% inhibition” value stood at 11%. With `CCOc1ccc(-c2nc(CNCc3ccccc3C(F)(F)F)co2)cc1`, the “% inhibition” value is recorded as 1%. For `COc1ccc(Oc2ncccc2/C(=N/O)Nc2ccccc2)cc1` the value was -9%; for `CCOc1ccccc1Oc1ncccc1/C(=N/O)n1cnc(C)c1`, 16%; for `O/N=C(\Nc1ccccc1)c1cccnc1Oc1ccccc1F`, 2%. On to `COc1ccc(Oc2cc(/C(N)=N/O)ccn2)cc1`, for which the “% inhibition” value worked out at 19%. For `Cc1cccc(Oc2nc(C)ccc2/C(=N/O)NC2CCCCC2)c1` the value was 98%. Next, `CC(C)c1cccc(Oc2ccc(/C(=N/O)NCc3ccncc3)cn2)c1`: 100%. For `Cc1ccc(/C(=N/O)NCCN2CCOCC2)c(Oc2cccc3ccccc23)n1` the value was -6%; for `Cc1ccc(-c2nc(CNC(C)CC(C)C)co2)cc1` (stereo unspecified), 4%; for `COc1cc(-c2nc(CN3CCN(Cc4ccc5c(c4)OCO5)CC3)co2)cc(OC)c1OC`, -1%.

As for `Oc1ccc(-c2nc(CN(Cc3ccccc3)c3ccccc3)co2)cc1`, the “% inhibition” value is given as 11%. For `CC(C)c1ccc(Oc2ncccc2/C(=N/O)NCC2CCCO2)cc1` (stereo unspecified), the “% inhibition” value was 98%. Next, `CCOc1ccccc1-c1nc(CN2CCCCCC2)co1`: 7%; `CCC(C)(C)N/C(=N\O)c1cccnc1Oc1ccc(-n2cncn2)cc1`: 45%; `CC1CCC(N/C(=N\O)c2cccnc2Oc2ccccc2OC(C)C)CC1` (stereo unspecified): 98%. `CCN(CC)CCN(CC)Cc1coc(-c2ccccc2C)n1`: the “% inhibition” value is reported as 5%.

As for `COCCN/C(=N\O)c1cccnc1Oc1cccc(C)c1C`, the “% inhibition” value is reported as 0%. For `COCCN(/C(=N\O)c1cccnc1Oc1ccccc1F)C(C)C` the value was 5%; for `CC(C)COc1ncccc1/C(=N/O)N(C)Cc1ccco1`, 11%. As to `CCC(CC)N/C(=N\O)c1ccc(Oc2cccc3c2CCCC3)nc1`, the “% inhibition” value amounted to 76%.

`CC1(C)[C@H]2CC[C@@H](CNCc3coc(-c4ccccc4Cl)n3)[C@@H]1C2`: the “% inhibition” value is listed as 35%. `Cc1cc(Oc2ccc(/C(=N/O)NCC3CC3)cn2)cc(C(C)C)c1`: the “% inhibition” value worked out at 97%. Consider `O/N=C(\NC1CCc2ccccc21)c1ccnc(Oc2cccc3cnccc23)c1` (stereo unspecified), for which the “% inhibition” value is 18%.

On to `COc1cccc(CN/C(=N\O)c2cccnc2OC2CCC2)c1`, for which the “% inhibition” value is recorded as -1%.

Consider `O/N=C(/c1cccnc1Oc1ccc2ccccc2c1)N1CCC2CCCCC2C1` (stereo unspecified), for which the “% inhibition” value is recorded as 100%. Next, `CC(C)COc1ncccc1/C(=N/O)NCc1ccccc1`: 37%. For `CCCCN(CCC#N)Cc1coc(-c2ccc(O)cc2)n1` the value was -26%; for `Cc1cc(C)n(/C(=N\O)c2ccc(Oc3ccc(Cl)cc3)nc2)n1`, -5%; for `O/N=C(\NCCN1CCOCC1)c1cccnc1Oc1ccc2ccccc2c1`, -10%. As to `CSc1ccc(Oc2nc(C)ccc2/C(=N/O)n2ccnc2)cc1`, the “% inhibition” value is listed as -8%. For `O/N=C(\NCC1CCCCC1)c1ccnc(Oc2ccc(F)c(Cl)c2)c1` the value was 5%. Next, `c1ccc2c(CNCc3coc(-c4cccc5ccccc45)n3)cccc2c1`: 14%; `Cc1ccc(Oc2nc(C)ccc2/C(=N/O)N2CCCCC2)c(C)c1`: 0%; `CCCN(CC)Cc1coc(-c2cccc(OCC)c2)n1`: 20%.
